IL1B secr inh: qHTS for Inhibitors of Inflammasome Signaling: IL-1-beta AlphaLISA Primary Screen. activity change, % at 57.5 µM. THP-1 LPS/ATP IL-1B secretion, AlphaLISA, 16 h; hits give low values. hit rate 4.7% among 360,000. AID 743279, 2014; in the data active = activity change below about -50%; inconclusive = mostly about -30% to -49%
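THP-1 cells pretreated 1 hr with compounds (up to 57.5 uM final), then stimulated with LPS (250 ng/mL final) plus ATP (1.25 mM final); secreted IL-1B measured by AlphaLISA after 16 hr, decreased signal indicating inhibition.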
D3 antag: qHTS of D3 Dopamine Receptor Antagonist: qHTS; D(3) dopamine receptor (Homo sapiens), P35462; D3R cells, DiscoveRx beta-arrestin luminescence, antagonist mode; hits give low values; max response, negative = inhibition, %; hit rate 2.5% among 360,000; in the data active = max response below about -50%; inconclusive = no clear call, values can overlap the other calls
Target sequence (P35462 whole entry, looked up): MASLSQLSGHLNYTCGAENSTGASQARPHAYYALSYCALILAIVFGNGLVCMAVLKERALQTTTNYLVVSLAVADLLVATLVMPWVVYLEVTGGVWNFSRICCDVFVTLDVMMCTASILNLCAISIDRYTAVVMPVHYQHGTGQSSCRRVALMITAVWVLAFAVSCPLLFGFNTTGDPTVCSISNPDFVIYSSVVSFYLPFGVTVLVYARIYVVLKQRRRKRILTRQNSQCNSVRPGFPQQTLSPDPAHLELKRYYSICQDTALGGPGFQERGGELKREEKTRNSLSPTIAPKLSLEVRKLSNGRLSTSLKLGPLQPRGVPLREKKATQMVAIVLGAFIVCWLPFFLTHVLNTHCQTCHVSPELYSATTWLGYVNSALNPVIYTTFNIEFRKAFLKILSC
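Cells expressing the human receptor were seeded at 1500 cells/well, incubated overnight at 37 degrees C in 5% CO2, then exposed to library compounds with dopamine controls for 90 minutes at 37 degrees C before luminescent detection.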
TDP1 cell noCPT: qHTS for Inhibitors of human tyrosyl-DNA phosphodiesterase 1 (TDP1): qHTS in cells in absence of CPT. DT40 Tdp1-/- hTDP1 cells, no CPT, ATP luminescence, 48 h. Potency, µM (highest dose often 46.2 µM), most hits filed as inhibitors. hit rate 15% among 420,000; note: nearly all actives have a fitted effect of over 55% in size
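No-CPT arm: Tdp1-/-;hTDP1 DT40 cells (400/well) plus compounds, incubated ≥48 hr at 37 °C. Readout CellTiter-Glo luminescence.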
D3 ag: qHTS of D3 Dopamine Receptor Agonist: qHTS | D(3) dopamine receptor (Homo sapiens), P35462 | max activation, % | hit rate 0.58% among 410,000 | D3R DiscoveRx beta-arrestin cells, luminescence, 90 min; in the data active = max activation above about 30%
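Agonist-mode cell screen: cells plated at 1500/well and incubated overnight at 37 °C, then exposed to library compounds for 90 min at 37 °C. Detection reagent was added for 30–60 min at room temperature, and luminescence was read.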
ClpP mod: qHTS Assay for Activators of ClpP; hit rate 1.9% among 340,000; AID 651965, 2013; ATP-dependent Clp protease proteolytic subunit (Bacillus subtilis (strain 168)), P80244; Potency, µM (series often up to 57.5 µM); purified B. subtilis ClpP, FRET peptide cleavage, 20 min; active = well fitted falling curve with a large enough effect; inconclusive = small, poorly fitted or top-dose-only effect; inactive = no such curve, though single readings can be large or run the other way; note: the source files actives as falling curves though it sought activators and does not explain the sign; nearly all actives have a fitted effect of over 65% in size
Target sequence (P80244 whole entry, looked up): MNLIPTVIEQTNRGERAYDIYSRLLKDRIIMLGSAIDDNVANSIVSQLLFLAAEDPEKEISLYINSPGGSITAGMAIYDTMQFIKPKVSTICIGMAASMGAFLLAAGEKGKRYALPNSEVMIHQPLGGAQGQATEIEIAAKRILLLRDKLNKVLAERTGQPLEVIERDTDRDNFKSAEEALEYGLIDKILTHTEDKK
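Buffer: 100 mM Tris/HCl pH8, 100 mM KCl, 0.05% low protease BSA, 2.5% glycerol, 0.01% Tween-20. ClpP 10 microg/mL final; 20 min RT; delta FRET normalized to ADEP and DMSO controls.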
TDP1 cell CPT: qHTS for Inhibitors of human tyrosyl-DNA phosphodiesterase 1 (TDP1): qHTS in cells in presence of CPT; AID 686979, 2013; chicken DT40 Tdp1-/-;hTDP1 cells + 20 nM CPT, ATP luminescence, 48 h; hit rate 12% among 420,000; Potency, µM (highest dose often 46.2 µM), most hits filed as inhibitors; note: nearly all actives have a fitted effect of over 55% in size
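Chicken DT40 Tdp1-/- cells complemented with human TDP1, 400 cells/well, exposed to compounds plus 20 nM camptothecin for at least 48 h at 37 C; viability read as ATP content by CellTiter-Glo luminescence.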
Hits are given with their value. Most compounds without a hit are left out; they make up all but 21% or so of the library. Unless noted, calls come from the whole dose curve; as a rule, active = well fitted inhibition curve with a large enough effect; inconclusive = small, poorly fitted or top-dose-only effect; inactive = flat fitted curve, though single readings scatter.

How did O=C(COc1ccc2c3c(c(=O)oc2c1)CCC3)NCC(O)c1ccccc1 (configuration not stated) do in these assays?
IL1B secr inh: inactive; D3 antag: inactive; TDP1 cell noCPT: inactive; D3 ag: inactive; ClpP mod: inconclusive; TDP1 cell CPT: inactive

Results for CCN1CCN(C(=O)/C=C/c2cccc(Cl)c2)CC1 ?
IL1B secr inh: inactive; D3 antag: inactive; TDP1 cell noCPT: inactive; D3 ag: inactive; ClpP mod: inactive; TDP1 cell CPT: inactive

What do the screens show for `C#CCSc1nc2sc3c(c2c(=O)n1-c1cccc(OC)c1)CCN(C(C)=O)C3`?
TDP1 cell noCPT: inconclusive; D3 ag: inactive; ClpP mod: inactive; TDP1 cell CPT: inconclusive

What do the screens show for `O=C(Cn1ccc2cc(S(=O)(=O)N3CCCC3)ccc21)NCCc1ccccc1`?
IL1B secr inh: inactive; D3 antag: inactive; TDP1 cell noCPT: 23µM; D3 ag: inactive; TDP1 cell CPT: inconclusive

How did Cc1cc(C)c2cccc(NC(=S)NC(=O)c3ccccc3)c2n1 do in these assays?
IL1B secr inh: inactive; D3 antag: inactive; TDP1 cell noCPT: 13µM; D3 ag: inactive; ClpP mod: inactive; TDP1 cell CPT: 16µM

How did O=C(COc1ccc(Cl)cc1)Nc1ccccc1C(=O)NCc1cccnc1 do in these assays?
IL1B secr inh: inactive; D3 antag: inactive; TDP1 cell noCPT: 23µM; D3 ag: inactive; ClpP mod: inactive; TDP1 cell CPT: inconclusive

Results for CCN(CC)C(=O)CSC1=N/C(=C/c2ccco2)C(=O)N1c1ccc(OC)c(Cl)c1 ?
IL1B secr inh: -54; D3 antag: inactive; TDP1 cell noCPT: inconclusive; D3 ag: inactive; ClpP mod: inactive; TDP1 cell CPT: 21µM

Results for CCOc1ccccc1C(=O)N[C@H](C(=O)OCc1cc([N+](=O)[O-])cc2c1OCOC2)C(C)C ?
IL1B secr inh: inactive; D3 antag: inactive; TDP1 cell noCPT: 16µM; D3 ag: inactive; ClpP mod: inactive; TDP1 cell CPT: inconclusive

Results for O=C(Nc1cccc(OC(=O)c2cccnc2)c1)c1cccnc1 ?
IL1B secr inh: inactive; D3 antag: inconclusive; TDP1 cell noCPT: 10µM; D3 ag: inactive; ClpP mod: inactive; TDP1 cell CPT: 10µM

How did C/C(=C/C=N/Nc1nc(N2CCCCC2)nc(N2CCCCC2)n1)c1ccccc1 do in these assays?
IL1B secr inh: inactive; D3 antag: inactive; TDP1 cell noCPT: inconclusive; D3 ag: inactive; ClpP mod: inactive; TDP1 cell CPT: inactive

How did Cc1ccc(NC(=O)c2sc3ncnc(N(C)C4CCCCC4)c3c2C)c(C)c1 do in these assays?
TDP1 cell noCPT: inconclusive; D3 ag: inactive; ClpP mod: inactive; TDP1 cell CPT: inconclusive

Results for C[C@@H](NC(=O)c1coc(=O)c(Br)c1)c1ccccc1 ?
IL1B secr inh: inactive; D3 antag: inactive; TDP1 cell noCPT: 0.73µM; D3 ag: inactive; ClpP mod: inactive; TDP1 cell CPT: 0.46µM

Results for O=S(=O)(c1ccc(F)cc1)N1CCN(CCc2ccccc2)CC1 ?
IL1B secr inh: inactive; D3 antag: inactive; TDP1 cell noCPT: inactive; D3 ag: inactive; ClpP mod: inactive; TDP1 cell CPT: inactive

Results for O=C(Cc1ccc(F)cc1)N1CCC(CC2CC(c3cccc(Br)c3)=NO2)(C(=O)NCC2CCCCC2)CC1 (configuration not stated) ?
IL1B secr inh: inconclusive; D3 antag: -51; TDP1 cell noCPT: inconclusive; D3 ag: inactive; ClpP mod: inactive; TDP1 cell CPT: inconclusive

Results for CCCS(=O)(=O)NC(=O)C1(C)CCCN(C(=O)/C=C/c2ccccc2)C1 (configuration not stated) ?
IL1B secr inh: inactive; D3 antag: inconclusive; TDP1 cell noCPT: inactive; D3 ag: inactive; ClpP mod: inactive; TDP1 cell CPT: inactive

Results for O=C(COC(=O)c1ccccc1C(=O)c1ccc(Cl)cc1)NCc1ccccc1 ?
IL1B secr inh: -69; D3 antag: inactive; TDP1 cell noCPT: 18µM; D3 ag: inactive; ClpP mod: inactive; TDP1 cell CPT: inconclusive

Results for CCCCCCCCC(=O)NNC(=O)c1c(O)c2ccccc2n(CCC)c1=O ?
IL1B secr inh: inactive; D3 antag: inactive; TDP1 cell noCPT: inconclusive; D3 ag: inactive; TDP1 cell CPT: 23µM

What do the screens show for `O=C(CSc1nnc(NC(=O)c2ccc(F)cc2F)s1)NC1CCCC1`?
IL1B secr inh: inactive; D3 antag: inactive; TDP1 cell noCPT: inactive; D3 ag: inactive; TDP1 cell CPT: inactive

How did Cc1ccc(NC(=O)CCn2cc(C(F)(F)F)ccc2=O)cc1 do in these assays?
IL1B secr inh: inactive; D3 antag: inactive; TDP1 cell noCPT: inactive; D3 ag: inactive; ClpP mod: inactive; TDP1 cell CPT: inactive

What do the screens show for `CCc1nc2ccccc2n1CCCCOc1ccc(Cl)cc1`?
TDP1 cell noCPT: inconclusive; D3 ag: inactive; ClpP mod: inactive; TDP1 cell CPT: 21µM

Results for NC(=S)N/N=C/c1cccc(/C=N/NC(N)=S)c1 ?
IL1B secr inh: -100; D3 antag: inactive; TDP1 cell noCPT: inactive; D3 ag: inactive; TDP1 cell CPT: inactive

What do the screens show for `O=C(Nc1ccccc1)N1CCCC2(CCNCC2)C1`?
TDP1 cell noCPT: inactive; TDP1 cell CPT: inactive

What do the screens show for `Cc1ccccc1N(CC(=O)NCc1ccco1)C(=O)CNS(=O)(=O)c1ccc(F)cc1`?
IL1B secr inh: inactive; D3 antag: inactive; TDP1 cell noCPT: inactive; D3 ag: inactive; TDP1 cell CPT: inactive

How did COc1cc(=O)n2c(c1C(=O)NCc1ccco1)CCN(Cc1ccc3ccccc3c1)CC2 do in these assays?
TDP1 cell noCPT: inactive; TDP1 cell CPT: inactive

Results for CCOC(=O)C1(CCOc2ccccc2)CCN(Cc2cccc(OC)c2)CC1 ?
IL1B secr inh: inactive; D3 antag: inactive; TDP1 cell noCPT: 15µM; D3 ag: inactive; ClpP mod: inactive; TDP1 cell CPT: 23µM

What do the screens show for `NC(=S)N/N=C/c1ccc(-c2ccc(SC(F)F)cc2)o1`?
IL1B secr inh: inactive; D3 antag: inactive; TDP1 cell noCPT: 5.2µM; D3 ag: inactive; TDP1 cell CPT: 3.7µM

Results for Cc1ccccc1COC(=O)c1ccc(-c2nnn(Cc3ccccc3F)n2)cc1 ?
TDP1 cell noCPT: inactive; D3 ag: inactive; ClpP mod: inactive; TDP1 cell CPT: inactive
